Screens: PubChem, National Center for Advancing Translational Sciences (NCATS)
TDP1 cell noCPT: qHTS for Inhibitors of human tyrosyl-DNA phosphodiesterase 1 (TDP1): qHTS in cells in absence of CPT | DT40 Tdp1-/- hTDP1 cells, no CPT, ATP luminescence, 48 h | Potency, µM (doses to about 46.2 µM), actives largely listed as inhibitors | actives 15% (n = 420,000); note: nearly all actives have a fitted effect of over 55% in size
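No-CPT arm: Tdp1-/-;hTDP1 DT40 cells (400/well) plus compounds, incubated ≥48 hr at 37 °C. Readout CellTiter-Glo luminescence.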
HepG2 tox-1: kills HepG2 cells in TGF-b inhibitor counter-screen; Potency, µM (top dose mostly 46.1 µM), actives largely listed as cytotoxic; actives 0.76% (n = 410,000); HepG2 CAGA-GFP viability, ATP luminescence, 18 h
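CellTiter-Glo luminescence gave cytotoxicity after 18 hours at 37 degrees C. The cells were HepG2 CAGA-GFP in 1% FBS DMEM, stimulated with 500 pg/mL TGF-beta after compound addition. %Activity was normalised to no-cell wells (complete cell-killing) and DMSO (no toxicity), and curves were fitted and classified.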
ASM inhibitor: inhibitors of human secretory acid sphingomyelinase. P17405. placental ASM, HMU-PC fluorogenic substrate, 60 min. Potency, µM (titrated, usually from 57.5 µM), actives largely listed as inhibitors. actives 0.006% (n = 340,000). AID 504937
Target sequence (P17405 47-631 limits assumed): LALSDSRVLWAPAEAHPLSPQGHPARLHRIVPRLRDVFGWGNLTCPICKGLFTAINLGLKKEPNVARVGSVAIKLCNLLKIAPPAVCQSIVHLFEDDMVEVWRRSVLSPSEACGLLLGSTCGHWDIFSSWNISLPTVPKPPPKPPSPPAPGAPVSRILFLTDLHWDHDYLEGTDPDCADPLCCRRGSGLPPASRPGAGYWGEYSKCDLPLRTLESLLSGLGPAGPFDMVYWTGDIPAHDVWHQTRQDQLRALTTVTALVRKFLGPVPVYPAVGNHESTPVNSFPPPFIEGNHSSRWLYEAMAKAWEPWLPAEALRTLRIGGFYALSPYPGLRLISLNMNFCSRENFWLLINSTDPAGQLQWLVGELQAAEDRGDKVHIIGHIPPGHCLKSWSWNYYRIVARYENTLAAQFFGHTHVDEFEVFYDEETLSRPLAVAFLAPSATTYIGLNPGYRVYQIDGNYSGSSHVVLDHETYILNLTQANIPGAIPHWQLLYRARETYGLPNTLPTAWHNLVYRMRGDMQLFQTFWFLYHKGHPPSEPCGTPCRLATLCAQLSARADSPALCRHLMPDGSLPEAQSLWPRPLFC
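HMU-PC0 cleavage (9 uM final) by human placental ASM, 60 min at 37 °C following 10 min compound exposure at RT; stopped at pH 10, fluorescence Ex 386/Em 447 nm.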
IL-1B inflam inh: inhibitors of inflammasome signaling (IL-1 beta secretion). THP-1 LPS/ATP IL-1B secretion, AlphaLISA, 16 h; hits give low values. activity change, % at 57.5 µM. actives 4.7% (n = 360,000). AID 743279; in the data active = activity change below about -50%; inconclusive = mostly about -30% to -49%
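Secreted IL-1B measured by AlphaLISA bead assay after 16 h compound exposure of THP-1 cells; compounds (final up to 57.5 uM) added 1 h before LPS (250 ng/mL) and ATP (1.25 mM) stimulation; lower signal means less secretion.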
DT40 TDP1 CPT: DT40-hTDP1 cell growth loss with CPT. actives 12% (n = 420,000). AID 686979. Potency, µM (highest dose often 46.2 µM), hits mostly inhibitors. chicken DT40 Tdp1-/-;hTDP1 cells + 20 nM CPT, ATP luminescence, 48 h; note: nearly all actives have a fitted effect of over 55% in size
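Cell growth measured by CellTiter-Glo luminescence after a minimum 48 h, 37 C compound exposure with 20 nM CPT in Tdp1-knockout DT40 cells stably expressing hTDP1, seeded 400/well; qHTS titration format.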
TGFb SMAD3 inh: blocks TGF-b signaling; actives 1.2% (n = 410,000); Potency, µM (titrated, usually from 46.1 µM), hits mostly inhibitors; HepG2 CAGA-GFP TGF-b/SMAD3 reporter, GFP fluorescence, 18 h; TGF-beta stimulated, 500 pg/mL final; note: nearly all actives have a fitted effect of over 65% in size
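Read-out: total well GFP (ex488/em500-530) summed from mean per-cell fluorescence. Cells: HEPG2 CAGA-GFP, 1% FBS DMEM, 18 h at 37 degrees C with 500 pg/mL final TGF-beta. Unstimulated wells served as the full-inhibition control; stimulated DMSO wells = 0%.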
TGFb confirm: TGF-b pathway inhibition, cherry-pick retest | actives 63% (n = 1,600) | Potency, µM (series often up to 46.1 µM), usual class: inhibitors | shares compounds with TGFb SMAD3 inh | HepG2 CAGA-GFP TGF-b reporter, GFP fluorescence, 18 h; cells stimulated with TGF-beta, 500 pg/mL; note: nearly all actives have a fitted effect of over 65% in size
HepG2 tox-2: toxic to HepG2 cells in TGF-b counterscreen. shares compounds with TGFb SMAD3 inh. HepG2 CAGA-GFP viability, ATP luminescence, 18 h; cells stimulated with TGF-beta, 500 pg/mL. Potency, µM (highest dose often 46.1 µM), actives largely listed as inhibitors. actives 27% (n = 1,600). AID 720535; note: nearly all actives have a fitted effect of over 70% in size
CCL64 TGFb inh: blocks TGF-b signaling in CCL64 reporter cells | AID 720536 | Potency, µM (highest dose often 46.1 µM), most hits filed as inhibitors | CCL64 CAGA-GFP reporter, TGF-b stimulated, GFP fluorescence, 18 h | shares compounds with TGFb SMAD3 inh | actives 41% (n = 1,600); note: nearly all actives have a fitted effect of over 65% in size
COP TGFb inh: blocks TGF-b signaling in HepG2 COP reporter | actives 3% (n = 1,600) | HepG2 COP-GFP TGF-b reporter, GFP fluorescence, 18 h; cells stimulated by added recombinant TGF-beta | Potency, µM (doses to about 46.1 µM), hits mostly inhibitors | shares compounds with TGFb SMAD3 inh; note: nearly all actives have a fitted effect of over 70% in size
Numbers stand for hits; . = inactive; ? = inconclusive; / = no result given. Sampled rows, rich in hits. Any-hit rate of the full collection: about 19%. Unless noted, calls come from the whole dose curve; as a rule, active = well fitted curve in the direction sought with a large enough effect; inconclusive = small, poorly fitted or top-dose-only effect, or another doubt; inactive = no such curve, though single readings can be large; an effect the other way counts as inactive or inconclusive.

SMILES	TDP1 cell noCPT	HepG2 tox-1	ASM inhibitor	IL-1B inflam inh	DT40 TDP1 CPT	TGFb SMAD3 inh	TGFb confirm	HepG2 tox-2	CCL64 TGFb inh	COP TGFb inh
CCCCCNC(=O)C(c1ccc(C#N)cc1)n1c(=O)c(-c2ccco2)nc2ccccc21 (stereo unspecified)	?	/	/	.	?	/	/	/	/	/
O=C1c2cc(Cl)ccc2-c2c(O)cc(Cl)cc21	14.6µM	.	.	-74.4	?	11.2µM	11.6µM	?	8.2µM	.
CCCC(=O)C1=C(N2CCCC2)CC(C)(C)C(C(=O)OC)C1=O (stereo unspecified)	.	.	.	.	.	.	/	/	/	/
COc1ccc(Cn2c(N)c(C#N)c3nc4ccccc4nc32)cc1OC	.	.	.	.	.	.	/	/	/	/
Cc1ccccc1OCC(=O)OCC(=O)Nc1cc(S(C)(=O)=O)ccc1Cl	.	.	.	.	.	.	/	/	/	/
COCCn1c(CNC(=O)c2cc(OC)c(OC)c(OC)c2)nc2cccnc21	.	.	/	/	.	.	/	/	/	/
C[C@]12c3[nH]c4ccc(Cl)cc4c3CCN1C(=O)[C@@H](CC(=O)NCC13CC4CC(CC(C4)C1)C3)C[C@@H]2C(=O)N1CCOCC1	13µM	.	.	?	10.3µM	10µM	20.6µM	?	?	.
COc1cccc(NC(=O)c2nc(SC)ncc2Cl)c1	?	.	.	.	?	.	/	/	/	/
Cc1oc(-c2cccc(Cl)c2)nc1CS(=O)(=O)CC(=O)NCc1ccccc1Cl	?	.	/	/	.	.	/	/	/	/
Cc1nc2nncn2c(N2CCN(c3ccccc3)CC2)c1C	?	.	/	/	?	/	/	/	/	/
CC(C)(C)NC(=O)C[C@H]1C[C@H](C(=O)N2CCCCC2)[C@@]2(C)c3[nH]c4ccc(Cl)cc4c3CCN2C1=O	20.6µM	.	.	.	23.1µM	?	?	.	.	.
CS(=O)(=O)N(CC(=O)NCc1ccco1)c1cccc([N+](=O)[O-])c1	.	.	.	.	.	.	/	/	/	/
CCc1nc2ccc(C(=O)N3CCN(c4cccc(C(F)(F)F)c4)CC3)cc2nc1CC	?	.	.	.	?	20µM	?	.	?	.
O=C(COc1ccc(C(=O)c2ccccc2)cc1)NCc1ccc(F)cc1	1.03µM	.	.	.	0.92µM	?	9.2µM	.	?	.
O=C(Nc1nc2cc3c(cc2s1)OCCO3)c1ccc([N+](=O)[O-])o1	10µM	.	.	-86	8.2µM	?	0.82µM	4.1µM	?	.
CC(=O)c1cccc(-c2cnc3c(NC=O)cc(-c4ccccc4F)cn23)c1	?	.	/	.	?	6.31µM	6.51µM	.	1.46µM	.
O=C(Nc1cccc2ccccc12)C(=O)C1C(=O)Nc2ccccc21 (stereo unspecified)	?	.	.	.	?	.	/	/	/	/
Clc1ccc2c(SCC3CO3)c3ccccc3nc2c1 (stereo unspecified)	1.2µM	.	.	?	0.46µM	7.9µM	16µM	18µM	21µM	16µM
